Screening results from PubChem BioAssay.
BLM helicase inh-1 – Bloom syndrome helicase (human) inhibition. recombinant BLM DNA unwinding, fluorescence dequenching. Potency, µM (doses to about 56.1 µM), for inactives: at the highest dose activity change, negative = inhibition, most hits filed as inhibitors. P54132. AID 2528. actives 0.2% (n = 350,000);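 note: plate controls were vehicle for no effect and no enzyme for full effect; nearly all actives have a fitted effect of over 35% in size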
RECQ1 helicase – RECQ1 (human) helicase inhibition; actives 0.54% (n = 240,000); AID 2549; RECQ1 DNA unwinding, red fluorescence kinetic read; P46063; Potency, µM (doses to about 57.3 µM), without a hit: at the top dose activity, negative = inhibition, most hits filed as inhibitors;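 note: plate controls were vehicle for no effect and no enzyme for full effect; nearly all actives have a fitted effect of over 30% in size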
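RECQ1T1 50 nM; forked duplex (20 bp + 30-nt ss tails) 200 nM, ATP 2 mM final; pH 8.0, 2 mM MgCl2, 2.5 ug/ml poly(dI-dC); 15 min compound preincubation; discontinuous kinetic read over 2 h at RT.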
FEN1 inh – human FEN1 inhibition | actives 0.35% (n = 390,000) | P39748 | Recombinant FEN1 flap cleavage, fluorescence, 15 min | Potency, µM (top dose mostly 114 µM), for inactives: at the highest dose activity change, negative = inhibition, usual class: inhibitors; note: % is set by controls: 0 for no effect and ±100 for the full control effect; nearly all actives have a fitted effect of over 65% in size
Target sequence (P39748 whole entry, looked up): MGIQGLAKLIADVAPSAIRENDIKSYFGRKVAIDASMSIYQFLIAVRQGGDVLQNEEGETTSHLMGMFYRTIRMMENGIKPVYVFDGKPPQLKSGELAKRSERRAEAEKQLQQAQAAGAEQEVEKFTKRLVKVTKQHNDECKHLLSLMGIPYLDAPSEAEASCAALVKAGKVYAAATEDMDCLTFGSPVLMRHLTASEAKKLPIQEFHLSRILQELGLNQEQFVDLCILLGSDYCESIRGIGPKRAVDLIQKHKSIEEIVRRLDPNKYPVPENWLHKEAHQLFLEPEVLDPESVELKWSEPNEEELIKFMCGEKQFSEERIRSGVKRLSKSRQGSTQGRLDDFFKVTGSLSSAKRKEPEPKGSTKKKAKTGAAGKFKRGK
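Concentration–response screening of FEN1 (10 nM): 15 min compound preincubation at room temperature, reaction started with 50 nM substrate and read at 0 and 15 min. Corrected, normalized data were fitted by a four-parameter Hill equation.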
WRN helicase inh-1 – blocks human WRN helicase | Q14191 | WRN helicase unwinding, fluorescent forked duplex, kinetic | Potency, µM (series often up to 114 µM), for inactives: at the highest dose activity change, negative = inhibition, usual class: inhibitors | actives 0.46% (n = 360,000) | AID 651768; note: % is set by controls: 0 for no effect and ±100 for the full control effect; nearly all actives have a fitted effect of over 55% in size
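Fluorescence dequenching readout, ex 525 nm/em 598 nm, kinetic mode: forked duplex DNA (100 nM final) with adjacent fluorophore and quencher unwound by WRN (20 nM final) with 2 mM ATP. Compound preincubation 15 min, room temperature.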
L3MBTL1 block – inhibitors of human L3MBTL1. Potency, µM (titrated, usually from 57.1 µM), for the others: top-dose activity, negative = inhibition, most hits filed as inhibitors. AlphaScreen L3MBTL1–H3K9me1 peptide binding. actives 0.66% (n = 230,000). Q9Y468; note: % is set by controls: 0 for no effect and ±100 for the full control effect; nearly all actives have a fitted effect of over 60% in size
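L3MBTL1 (50 nM) pre-complexed 30 min with biotinylated H3(1-15)K9me1 peptide (75 nM), then compounds added for 30 min at room temperature; AlphaScreen streptavidin donor/nickel chelate acceptor beads (10 ug/mL final) read after 30 min dark incubation.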
WRN helicase inh-2 – WRN helicase inhibition, cherry-pick retest; shares compounds with WRN helicase inh-1; WRN helicase DNA unwinding, fluorescence kinetic; Potency, µM (highest dose often 57.1 µM), for the others: top-dose activity, negative = inhibition, usual class: inhibitors; actives 63% (n = 610); AID 720497; note: nearly all actives have a fitted effect of over 65% in size
TO DNA binding – DNA binding via thiazole orange displacement; Potency, µM (titrated, usually from 57.1 µM), for inactives: at the highest dose activity change, negative = inhibition, usual class: inhibitors; AID 720499; shares compounds with WRN helicase inh-1; thiazole orange DNA binding displacement, fluorescence; actives 10% (n = 610);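 note: drop in dye fluorescence marks compound binding to DNA; % is set by controls: 0 for no effect and ±100 for the full control effect; nearly all actives have a fitted effect of over 60% in size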
BLM helicase inh-2 – blocks human BLM helicase in WRN counterscreen; Recombinant BLM helicase DNA unwinding, red fluorescence; actives 60% (n = 610); Potency, µM (doses to about 57.1 µM), without a hit: at the top dose activity change, negative = inhibition, usual class: inhibitors; shares compounds with WRN helicase inh-1; note: nearly all actives have a fitted effect of over 60% in size
Active calls of the source: *; i = inactive; ? = inconclusive; / = not tested or not shown; [ ] = another dose, or the depositor's remark. An excerpt weighted towards active compounds, which were near 0.99% of everything screened. Calls come from the whole dose curve; as a rule, active = well fitted curve in the direction sought with a large enough effect; inconclusive = small, poorly fitted or top-dose-only effect, or another doubt; inactive = no such curve, though single readings can be large; an effect the other way counts as inactive or inconclusive. Potency is the fitted concentration of half-maximal effect.

SMILES	BLM helicase inh-1	RECQ1 helicase	FEN1 inh	WRN helicase inh-1	L3MBTL1 block	WRN helicase inh-2	TO DNA binding	BLM helicase inh-2
COc1ccc(C)cc1NC(=O)COC(=O)c1ccc([N+](=O)[O-])o1	-2%	-7%	-12%	-24%	/	/	/	/
CCOc1ccc2nc(NC3=NCN(Cc4ccco4)CN3)nc(C)c2c1	43%	-3%	/	/	9%	/	/	/
COc1cc(/C=C2\C(=O)N(CCC#N)N=C2C)ccc1OCC(=O)Nc1ccccc1	-1%	4%	?	?	-15%	?	-4%	17µM*
Cc1sc2c(c1C)c(=O)n(Cc1ccccc1)c(=O)n2Cc1ccc(F)cc1	-3%	/	-6%	/	/	/	/	/
O=C(O)c1ccc(N/N=C/C=C/c2ccc([N+](=O)[O-])o2)cc1	-23%	/	?	?	/	19µM*	?	17µM*
CN(C)c1ccc(/C=C2\C=Cc3cc([N+](=O)[O-])ccc32)cc1	/	/	1%	/	/	/	/	/
CC1=NN(c2ccccc2)C(=O)C1/C=C1\NC(=S)NC1=O (centres undefined)	0%	4%	79µM*	28µM*	/	8.6µM*	-23%	17µM*
COCCNS(=O)(=O)c1ccc(-c2ccc(S(=O)(=O)NCCOC)cc2)cc1	-7%	i	-13%	6%	0%	/	/	/
O=C(ONc1ccc(N=NC(=O)c2ccccc2O)cc1)c1ccccc1	-6%	?	2%	?	-8%	22µM*	27µM*	14µM*
O=C(CN1CC(=O)Oc2ccccc21)OCC(=O)c1ccc(Br)cc1	/	/	-4%	-4%	/	/	/	/
O=C(O)c1cc(-c2ccc(/C=C3\NC(=O)N(c4ccc(Cl)cc4)C3=O)o2)ccc1Cl	52%	?	?	35µM*	7.9µM*	6.8µM*	?	24µM*
O=c1c2cc([N+](=O)[O-])cc([N+](=O)[O-])c2[nH]n1-c1ccccc1	-12%	/	-11%	-19%	/	/	/	/
NC1=NC(=O)/C(=C/c2ccc(-c3ccc(S(N)(=O)=O)cc3)o2)S1	?	/	?	35µM*	-6%	19µM*	70%	11µM*
CCSc1cc(N2CCCC2)nc(-c2ccc(F)cc2)n1	0%	6%	-5%	-1%	12%	/	/	/
O=C1NN(c2ccccc2)C(=O)/C1=C/c1ccc(-c2ccc(Cl)c(C(=O)O)c2)o1	-11%	?	?	35µM*	/	19µM*	-18%	?
CC(C)(C)OC(=O)C[C@@H]1C/C=C\C[C@H](CC(=O)NCCO)C(=O)N2CCC[C@H]2COC1=O	/	/	-7%	4%	-4%	/	/	/
COc1cc2nc(N3CCN(C(=O)[C@H]4CCCO4)CC3)nc(N)c2cc1OC	1%	i	/	/	/	/	/	/
CC(=O)OCC#CCSc1nc2ccccc2n1C	-2%	4%	-5%	9%	-1%	/	/	/
Fc1ccc(C2=Nc3cccc4cccc(c34)N2)cc1	-7%	8%	-10%	12%	1%	/	/	/
O=[N+]([O-])c1ccc(Sc2ccccn2)nc1	1%	i	-1%	5%	-5%	/	/	/
Cc1nc2[nH]c(=S)[nH]c(=O)c2nc1C	/	/	0%	?	/	/	/	/
CCOc1ccc(C(C(=O)NC2CCCC2)N(C(=O)CNC(=O)c2ccco2)c2cccnc2)cc1 (centres undefined)	-8%	/	2%	7%	/	/	/	/
COc1ccc2c(/C=C/c3cc[n+](C)cc3)c[nH]c2c1	0%	/	-25%	-12%	/	/	/	/
O=C(O)COc1ccccc1/C=N/NC(=O)c1cc(-c2ccc(Cl)cc2)nc2ccccc12	-9%	i	?	?	/	?	?	27µM*
COc1ccc(Nc2nnc(-c3ccc(C(N)=O)cc3)c3ccccc23)cc1	0%	/	5%	-24%	-12%	/	/	/
SMILES	BLM helicase inh-1	RECQ1 helicase	FEN1 inh	WRN helicase inh-1	L3MBTL1 block	WRN helicase inh-2	TO DNA binding	BLM helicase inh-2
CCC1CCCCN1C(=O)CCS(=O)(=O)c1ccc2c(c1)CCN2C(C)=O (centres undefined)	-1%	/	-13%	-4%	/	/	/	/
CCCNc1c(NS(=O)(=O)c2ccc(Cl)s2)c(=O)oc2ccccc12	-4%	/	6%	-11%	/	/	/	/
COc1ccc2nc3cc(Cl)ccc3c(Nc3ccc(O)c(CN4CCN(C)CC4)c3)c2c1	/	/	22µM*	18µM*	/	6.1µM*	11µM*	22µM*
N#C/C(=C\c1ccc(O)c([N+](=O)[O-])c1)c1nc2ccccc2s1	-10%	0%	?	32µM*	-10%	24µM*	22µM*	24µM*
Cc1ccc[n+](CC(=O)Nc2c(Cl)cc(Cl)cc2Cl)c1	-1%	6%	10%	-6%	5%	/	/	/
COc1cc2c(Nc3ccc(Br)cc3F)ncnc2cc1OCC1CCN(C)CC1	79%	/	/	/	/	/	/	/
CN(Cc1ccccc1C#N)S(=O)(=O)c1cccs1	-3%	/	-3%	0%	/	/	/	/
O=[N+]([O-])c1ccc2nc(-c3ccc(Cl)cc3)[nH]c2c1	-15%	-10%	?	-16%	0%	/	/	/
CCOC(=O)c1cc(-c2ccc(/C=C3/C(=O)N(c4ccc(C(=O)O)cc4)N=C3C)o2)ccc1Cl	-1%	/	-21%	-23%[11.6 µM]	/	/	/	/
COc1ccc(NC(=O)CN(C)CC(=O)Nc2ccccc2SC)cc1	4%	-2%	-1%	28µM*	11%	-13%	-9%	-21%
CC1(C)OC(=O)C(=Cc2ccc(-c3ccc(S(N)(=O)=O)cc3)o2)C(=O)O1	3%	i	-18%	?	?	?	-10%	?
CCOC(=O)C1CCCN(C(=O)c2cc(-c3ccco3)nc3ccccc23)C1 (centres undefined)	/	/	56µM*	32µM*	3.5µM*	14µM*	?	1.7µM*
CCCC(=O)Nc1cc(-c2nn(C)c(=O)c3ccccc23)ccc1N1CCOCC1	1%	-12%	3%	9%	/	/	/	/
O=C(NCC1CCCO1)c1coc2nc3ccccc3nc12 (centres undefined)	1%	i	-2%	-7%	2%	/	/	/
CC1=NN(c2ccc(F)cc2)C(=O)C1C(c1cccc(O)c1)c1c(C)[nH]n(-c2ccc(F)cc2)c1=O (centres undefined)	-3%	-1%	-29%	?	-22%	-18%	-20%	-14%
COc1ccc([N+](=O)[O-])c(S(=O)(=O)c2ccccc2)n1	2%	-16%	2%	32µM*	0%	?	-8%	-19%
